Results: PubChem BioAssay (NCI)
Several values for one entry are separate records, joined by “and”; a condition that tells them apart may be missing. Identical values can stand only once. About 79,000 compounds went through this panel and 15% of them were active in at least one assay; those are over-represented in the sample as a whole. Some compounds were tested as several samples or in several runs, with calls that do not always agree. Activity calls are given as the source filed them. Cut-off read from the data, not from the text of the source: active = growth inhibition above about 70%; inactive = the rest.

Key:
[1] = NCI Yeast Anticancer Drug Screen. Data for the rad52 strain (AID 147);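 note: 0% = growth of vehicle-treated control cultures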; conditions: S. cerevisiae rad52 mutant growth inhibition, stronger effect = higher value
How it was run: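 Genetically altered yeast (DNA damage repair defect) treated with compound; inhibition calculated relative to vehicle.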

[2] = NCI Yeast Anticancer Drug Screen. Data for the wt1 strain (AID 149);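 note: 0% = growth of vehicle-treated wt1 cultures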; conditions: S. cerevisiae wt1 strain (SPY 50644) growth inhibition, stronger effect = higher value
How it was run: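 Growth inhibition read against vehicle controls after compound exposure of the wt1 yeast strain.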

[3] = NCI Yeast Anticancer Drug Screen. Data for the rad50EPP+ strain (AID 151);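 note: 0% = growth of vehicle-treated control cultures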; conditions: S. cerevisiae rad50 mutant strain, stronger effect = higher value
How it was run: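 Strain rad50EPP+; compound exposure; % growth inhibition vs vehicle.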

[4] = NCI Yeast Anticancer Drug Screen. Data for the mgt1 strain (AID 153); conditions: S. cerevisiae mgt1 mutant growth inhibition, stronger effect = higher value
How it was run: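 Read-out: yeast growth inhibition vs vehicle control. Strain mgt1, drawn from a panel altered in DNA damage repair or cell cycle control.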

[5] = NCI Yeast Anticancer Drug Screen. Data for the rad50 strain (AID 155);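 note: 0% = growth of vehicle-only cultures of the same strain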; conditions: S. cerevisiae rad50 strain growth inhibition, stronger effect = higher value
How it was run: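 Readout: growth inhibition relative to vehicle-treated cultures. Compound exposure was carried out in a genetically defined yeast strain deficient in DNA damage repair.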

[6] = NCI Yeast Anticancer Drug Screen. Data for the mec2-1 strain (AID 157); conditions: S. cerevisiae mec2-1 strain, stronger effect = higher value
How it was run: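 Cells of the genetically defined mec2-1 yeast strain are incubated with test compound. Inhibition of growth is calculated against vehicle-treated controls.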

[7] = NCI Yeast Anticancer Drug Screen. Data for the rad14 strain (AID 159);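 note: 0% = growth of vehicle-treated control cultures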; conditions: S. cerevisiae rad14 strain growth inhibition, stronger effect = higher value
How it was run: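 Growth inhibition vs vehicle controls; genetically altered yeast strain (DNA damage repair defect) treated with test compounds.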

[8] = NCI Yeast Anticancer Drug Screen. Data for the CLN2oe strain (AID 163);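 note: 0% = growth of vehicle-only control cultures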; conditions: S. cerevisiae CLN2oe strain, stronger effect = higher value
How it was run: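 Strain altered in cell-cycle control, incubated with compound; growth compared to solvent-treated controls.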

[9] = NCI Yeast Anticancer Drug Screen. Data for the cln2 rad14 strain (AID 165);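 note: 0% = growth equal to vehicle treated cultures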; conditions: S. cerevisiae cln2 rad14 strain, stronger effect = higher value
How it was run: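 The screen exposed genetically defined yeast (cln2 rad14) to test compounds and scored growth inhibition relative to vehicle-treated controls.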

[10] = NCI Yeast Anticancer Drug Screen. Data for the bub3 strain (AID 167); conditions: S. cerevisiae bub3 mutant strain, stronger effect = higher value
How it was run: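 Readout: yeast growth inhibition, expressed relative to vehicle-only wells. The test organism is a mutant strain from a panel with lesions in DNA repair or checkpoint genes.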

[11] = NCI Yeast Anticancer Drug Screen. Data for the wt2 strain (AID 169);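 note: 0% = growth of vehicle-treated yeast cultures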; conditions: S. cerevisiae wt2 strain growth inhibition, stronger effect = higher value
How it was run: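 Steps: yeast strain treated with compound; growth recorded; inhibition calculated relative to cultures given vehicle alone.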

[12] = NCI Yeast Anticancer Drug Screen. Data for the sgs1 strain (AID 173);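 note: 0% = growth of vehicle-only control cultures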; conditions: S. cerevisiae sgs1 mutant, stronger effect = higher value
How it was run: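 Inhibition of yeast growth served as the measure. The mutant strain was treated with each compound, and growth was normalised to cultures receiving vehicle alone.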

[13] = NCI Yeast Anticancer Drug Screen. Data for the mlh1 rad18 strain (AID 175); conditions: S. cerevisiae mlh1 rad18 strain growth inhibition, stronger effect = higher value
How it was run: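 Compound-treated yeast growth, normalised to vehicle controls. Strain bears defined DNA repair mutations.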

[14] = NCI Yeast Anticancer Drug Screen. Data for the rad18 strain (AID 177); conditions: S. cerevisiae rad18 mutant growth inhibition, stronger effect = higher value
How it was run: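 Inhibition values reflect reduced yeast growth compared with vehicle-treated controls, using a strain engineered with a DNA damage repair defect.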

[15] = at 5.0 µM (retest, dose inferred, filed as 0.5)
[16] = at 50.0 µM (retest, dose inferred, filed as 5.0)

Measured: growth inhibition

O=c1[nH]c2ccc(Cl)cc2o1
98% (active) and 64% (inactive): [5]; [16]
92% (active) and 32% (inactive): [13]; [16]
inactive: [1]; at 1.2 µM -14% | [1]; at 3.7 µM -10% | [1]; at 11.0 µM -11% | [1]; at 33.0 µM -13% | [1]; at 100.0 µM -1% | [2]; at 1.2 µM -30% | [2]; at 3.7 µM -28% | [2]; at 11.0 µM -33% | [2]; at 33.0 µM -32% | [2]; at 100.0 µM -23% | [3]; at 1.2 µM -43% | [3]; at 3.7 µM -42% | [3]; at 11.0 µM -33% | [3]; at 33.0 µM -52% | [3]; at 100.0 µM -64% | [4]; at 1.2 µM -45% | [4]; at 3.7 µM -37% | [4]; at 11.0 µM -28% | [4]; at 33.0 µM -33% | [4]; at 100.0 µM -23% | [5]; at 1.2 µM -31% | [5]; at 3.7 µM -23% | [5]; [15] 47% and 1% | [5]; at 11.0 µM -17% | [5]; at 33.0 µM -19% | [5]; at 50.0 µM 15.6% and 15.7% | [5]; at 100.0 µM -18% | [6]; at 1.2 µM -62% | [6]; at 3.7 µM -70% | [6]; [15] 48% and -3% | [6]; at 11.0 µM -60% | [6]; at 33.0 µM -47% | [6]; at 50.0 µM 3.9% and 2.1% | [6]; at 100.0 µM -53% | [7]; at 1.2 µM -44% | [7]; at 3.7 µM -38% | [7]; at 11.0 µM -28% | [7]; at 33.0 µM -35% | [7]; at 100.0 µM -32% | [8]; at 1.2 µM -25% | [8]; at 3.7 µM -26% | [8]; at 11.0 µM -30% | [8]; at 33.0 µM -34% | [8]; at 100.0 µM -15% | [9]; [15] 46% and 2% | [9]; [16] 53% and 43% | [9]; at 50.0 µM 23.1% and -1.85% | [10]; at 1.2 µM -15% | [10]; at 3.7 µM -1% | [10]; [15] 57% and 20% | [10]; at 11.0 µM 7% | [11]; at 1.2 µM -27% | [11]; at 3.7 µM -27% | [11]; at 11.0 µM -31% | [11]; at 33.0 µM -27% | [11]; at 100.0 µM -6% | [12]; at 1.2 µM -36% | [12]; at 3.7 µM -47% | [12]; at 11.0 µM -48% | [12]; at 33.0 µM -34% | [12]; at 100.0 µM -22% | [13]; [15] 52% and 1% | [13]; at 50.0 µM 24.9% and -2.65% | [14]; at 1.2 µM -39% | [14]; at 3.7 µM -34% | [14]; at 11.0 µM -46% | [14]; at 33.0 µM -38% | [14]; at 100.0 µM -21%
93% (active) and 68% (inactive): [6]; [16]
active: [10]; at 33.0 µM 71% | [10]; [16] 92% and 96% | [10]; at 50.0 µM 87.3% and 92% | [10]; at 100.0 µM 92%

O=C(/C=C\c1cccc(C(F)(F)F)c1)c1ccccc1
inactive: [1]; at 1.2 µM -3% | [1]; at 3.7 µM -2% | [1]; at 11.0 µM -1% | [1]; at 33.0 µM -3% | [1]; at 100.0 µM -3% | [2]; at 1.2 µM -1% | [2]; at 3.7 µM 2% | [2]; at 11.0 µM -1% | [2]; at 33.0 µM -3% | [2]; at 100.0 µM -5% | [3]; at 1.2 µM 1% | [3]; at 3.7 µM 0% | [3]; at 11.0 µM 3% | [3]; at 33.0 µM 4% | [3]; at 100.0 µM 9% | [4]; at 1.2 µM -3% | [4]; at 3.7 µM -1% | [4]; at 11.0 µM -3% | [4]; at 33.0 µM -2% | [4]; at 100.0 µM -4% | [5]; at 1.2 µM -3% | [5]; at 3.7 µM -3% | [5]; [15] -5% | [5]; at 11.0 µM -1% | [5]; at 33.0 µM -4% | [5]; [16] 40% | [5]; at 50.0 µM 20.3% | [5]; at 100.0 µM -1% | [6]; at 1.2 µM -4% | [6]; at 3.7 µM 0% | [6]; [15] -19% | [6]; at 11.0 µM 0% | [6]; at 33.0 µM 1% | [6]; [16] 3% | [6]; at 50.0 µM 20.1% | [6]; at 100.0 µM -5% | [7]; at 1.2 µM -2% | [7]; at 3.7 µM 1% | [7]; at 11.0 µM 2% | [7]; at 33.0 µM -2% | [7]; at 100.0 µM -3% | [8]; at 1.2 µM -2% | [8]; at 3.7 µM -11% | [8]; at 11.0 µM -5% | [8]; at 33.0 µM -5% | [8]; at 100.0 µM -10% | [9]; [15] 8% | [9]; [16] 10% | [9]; at 50.0 µM 1.55% | [10]; at 1.2 µM -2% | [10]; at 3.7 µM -6% | [10]; [15] 11% | [10]; at 11.0 µM -2% | [10]; at 33.0 µM -3% | [10]; [16] 49% | [10]; at 50.0 µM 26.1% | [10]; at 100.0 µM -9% | [11]; at 1.2 µM -2% | [11]; at 3.7 µM 0% | [11]; at 11.0 µM -2%
